The list is not random: actives were taken first. Their share in the collection is about 17%.
DT40 TDP1 no CPT: qHTS for Inhibitors of human tyrosyl-DNA phosphodiesterase 1 (TDP1): qHTS in cells in absence of CPT; DT40 Tdp1-/- hTDP1 cells, no CPT, ATP luminescence, 48 h; AID 686978, 2013; Potency, µM (series often up to 46.2 µM), for inactives: at the top dose activity change, negative = growth inhibition, hits mostly inhibitors; actives 15% (n = 420,000); also: % is scaled to controls: 0 for no effect and ±100 for the full control effect; nearly all actives have a fitted effect of over 55% in size
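Luminescent ATP content (CellTiter-Glo) served as the growth readout. Knockout chicken DT40 cells expressing human TDP1 were exposed to compounds without camptothecin for a minimum 48 hr at 37 °C.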
HT1080-NT tox: kills 2HG-producing HT-1080-NT fibrosarcoma cells | HT-1080-NT fibrosarcoma viability, CellTiter-Glo ATP luminescence, 48 h | Potency, µM (doses to about 46.1 µM), for inactives: at the top dose activity, negative = less viability, usual class: cytotoxic | actives 1.6% (n = 360,000) | AID 686970;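 also: NT is the 2HG producing partner of a matched IDH1 knockdown line; 0% = DMSO-treated cells and -100% = media-only wells without cells; nearly all actives have a fitted effect of over 55% in size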
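Read-out is CellTiter-Glo luminescence after 10 minutes at room temperature, following 48 hours' compound treatment of HT-1080-NT cells (750 cells/well, RPMI, 5% FBS, 37 degrees C).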
DT40 TDP1 CPT: DT40-hTDP1 cell growth loss with CPT; chicken DT40 Tdp1-/-;hTDP1 cells + 20 nM CPT, ATP luminescence, 48 h; Potency, µM (highest dose often 46.2 µM), for inactives: at the highest dose activity change, negative = growth inhibition, most hits filed as inhibitors; actives 12% (n = 420,000); also: % is scaled to controls: 0 for no effect and ±100 for the full control effect; nearly all actives have a fitted effect of over 55% in size
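Chicken DT40 Tdp1-/- cells stably complemented with human TDP1 were seeded at 400 cells/well in medium containing 20 nM camptothecin, exposed to pin-transferred compounds, and grown at 37 °C for at least 48 hr. Viability was read as ATP luminescence.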
TGFb inhibitor: inhibitors of TGF-b signaling | HepG2 CAGA-GFP TGF-b/SMAD3 reporter, GFP fluorescence, 18 h; TGF-beta stimulated, 500 pg/mL final | Potency, µM (highest dose often 46.1 µM), inactives show at the top dose activity, negative = inhibition, actives largely listed as inhibitors | actives 1.2% (n = 410,000) | AID 588855; also: % is scaled to controls: 0 for no effect and ±100 for the full control effect; nearly all actives have a fitted effect of over 65% in size
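Inhibition was scored as loss of TGF-beta-induced (500 pg/mL final, 18 hours, 37 degrees C) GFP in HEPG2 cells carrying a CAGA-GFP reporter, in DMEM with 1% FBS. Well GFP was summed per cell; Activity was normalised to unstimulated and stimulated DMSO wells, then concentration-response fitting.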
HepG2 tox: HepG2 cytotoxicity, counter-screen for TGF-b inhibitors; HepG2 CAGA-GFP viability, ATP luminescence, 18 h; Potency, µM (series often up to 46.1 µM), for inactives: at the top dose activity change, negative = cytotoxicity, actives largely listed as cytotoxic; actives 0.76% (n = 410,000); AID 588856
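HepG2 CAGA-GFP cells (1000/well, DMEM with 1% FBS) received compound, then TGF-beta at 500 pg/mL final, and were incubated 18 hours at 37 degrees C. Viability was read by CellTiter-Glo luminescence. Media-only wells were set as complete cell-killing and DMSO as no toxicity.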
HT1080 IDH1KD tx: HT-1080 IDH1 knockdown cell toxicity (counter line); Potency, µM (titrated, usually from 46.1 µM), for the others: at the highest dose activity, negative = toxicity, most hits filed as cytotoxic; actives 2% (n = 360,000); HT-1080 IDH1 knockdown viability, ATP luminescence, 48 h;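 also: 0% = DMSO wells and -100% = cell-free medium wells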
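Luminescent ATP read-out (CellTiter-Glo, 10 min at room temperature) after 48 h compound exposure at 37 °C gave viability of IDH1-knockdown HT-1080 cells. Activity was normalised to DMSO and cell-free wells, then fitted as concentration-response curves.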
An asterisk follows results filed as active; u = inconclusive; x = no result shown; ! = a repeat was not active. Calls follow the shape of the dose curve; as a rule, active = well fitted curve in the direction sought with a large enough effect; inconclusive = small, poorly fitted or top-dose-only effect, or another doubt; inactive = no such curve, though single readings can be large; an effect the other way counts as inactive or inconclusive. Potency is read from the fitted curve at half-maximal effect.

SMILES | DT40 TDP1 no CPT | HT1080-NT tox | DT40 TDP1 CPT | TGFb inhibitor | HepG2 tox | HT1080 IDH1KD tx
C/C(=N\Nc1ccccn1)c1ccc(C(C)C)cc1 | u | -12% | u | 13µM* | -36% | -21%
Cc1nc2ccc(C(=O)OC(C)C(=O)c3c(C)[nH]c4ccccc34)cc2nc1C (stereo not drawn) | 13µM* | x | u | 6% | -22% | x
Cc1sc2nc(SCC(=O)Nc3c(C)n(C)n(-c4ccccc4)c3=O)n(C)c(=O)c2c1C | -30% | -1% | -26% | -11% | 5% | -7%
CN(C)C(=O)CNc1ccn2nc(-c3cccc(Cl)c3)cc2n1 | 18µM* | -1% | 23µM* | -11% | -35% | -19%
CCc1ccccc1NC(=O)CN(c1cc(C(F)(F)F)ccc1Cl)S(=O)(=O)c1ccccc1 | u | x | u | u | -31% | x
O=[N+]([O-])c1cc([N+](=O)[O-])c(Oc2ccc(Cl)c3cccnc23)cc1NN1CCCCC1 | u | 4% | u | 25% | 15% | 1%
Cc1noc(C(=O)N2CC3(C)CC2CC(C)(C)C3)c1Cl (stereo not drawn) | 18µM* | -1% | u | -17% | -9% | -1%
COC(=O)c1ccccc1-c1ccc(/C=N/NC(=O)c2cc3ccccc3o2)o1 | 15µM* | -2% | u | u | -8% | -2%
O=C1CCC/C1=c1\s/c(=C\c2cccnc2)c(=O)n1-c1ccccc1 | 16µM* | 0% | u | 11% | -11% | -2%
NS(=O)(=O)c1ccc(NC(=O)COC(=O)c2cc3ccccc3cc2O)cc1 | 10% | 19% | -1% | -1% | -3% | 3%
CC(=O)N1CCC(C(=O)Nc2ccc(S(=O)(=O)N3CCCCC3)cc2)CC1 | u | 1% | u | u | -20% | 2%
CN(C)c1ccc(CNC(=O)CN2C(=O)C3CCCCN3c3ccc(C(=O)N4CCCC4)cc32)cc1 (stereo not drawn) | u | x | 23µM* | -2% | -13% | x
O=C(C1CCC(CNc2nc(=S)[nH]c3ccccc23)CC1)N1CCN(c2ccccn2)CC1 (stereo not drawn) | 18µM* | 6% | 18µM* | u | -20% | 4%
Fc1ccc(NC(=S)Nc2cc(Cl)ccc2Cl)cc1 | u | 8% | 5.8µM* | -5% | -5% | 6%
CCCCN(Cc1ccco1)C(=O)C1CCCN(c2ncnc3c2nc2n3CCCCC2)C1 (stereo not drawn) | 15µM* | u | 16µM* | u | -29% | u
CCCCCCc1cc2cc(C(=O)NCc3ccccc3)c(=N)oc2cc1O | u | 9% | u | -7% | 0% | -2%
COCCNC(=O)[C@H]1N2C(=O)c3ccccc3C2SC1(C)C (stereo partly drawn) | u | 10% | -5% | 6% | 8% | 5%
Cc1ccccc1N=Cc1ccc[nH]1 | 4% | 13% | -1% | 8% | -15% | 8%
N#Cc1c(C#N)c(-c2ccccc2)n(-c2ccccc2)c1N | 12µM* | -24% | 15µM* | 0% | -22% | -21%
C#C[C@]1(OC(C)=O)CC[C@H]2[C@@H]3CCC4=C[C@@H](OC(C)=O)CC[C@@H]4[C@H]3CC[C@@]21C | 15µM*! | x | u | x | x | x
CCOc1cc(-c2noc(N)c2C#N)cc(OCC)c1OCC | u | -27% | u | -23% | -38% | 5%

Bioassay records: PubChem BioAssay, National Center for Advancing Translational Sciences (NCATS)
